Source: PubChem (National Center for Advancing Translational Sciences (NCATS))
Shown are actives, neighbours in structure and some others; about 13% of the full set was active somewhere.
HCMV inh: blocks human cytomegalovirus replication. HFF cells, HCMV-luciferase reporter, 72 h; hits give low values. activity change, negative = inhibition, % at 57.5 µM. 410,000 compounds, 4.5% hits; in the data active = activity change below about -60%; inconclusive = no clear call, values can overlap the other calls; inactive = above about -39%
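After 16 h attachment at 37C, HFF cells received test compound and HCMV-luciferase (1 PFU/cell); reporter luminescence read 72 h later, data normalized against buffer-only and known inhibitor Salinomycin.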
HCV inh: inhibitors of hepatitis C virus infection | Huh7.5.1 HCVcc-Cre infection, luciferase reporter, 44 h | Potency, µM (top dose mostly 41.8 µM), for inactives: top-dose activity change, negative = inhibition, hits mostly inhibitors | 340,000 compounds, 3.4% hits; also: potency is read from the fitted curve at half-maximal effect
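Infectious HCV cell culture screen: compound-treated cells (1,000/well, pre-plated 4 h) are infected with HCVcc-Cre at roughly 0.5 moi and grown 44 h. Infection is quantified by luciferase signal after 15 min substrate incubation at room temperature.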
Pf growth 96h: P. falciparum growth inhibition at 96 hour, primary screen for plastid delayed-death inhibitors | AID 504834 | Potency, µM (top dose mostly 28.7 µM), without a hit: top-dose activity change, negative = inhibition, hits mostly inhibitors | 320,000 compounds, 6.9% hits | P. falciparum luciferase reporter growth, 96 h; also: potency is read from the fitted curve at half-maximal effect
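Infected RBCs, 2% Hct / 0.05% parasitemia final; luciferase-reporter P. falciparum; cpd 96 h, 37 C, 5% CO2; luciferase detection reagent; luminescence.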
Pf growth 48h: P. falciparum growth inhibition at 48 hours (one generation); P. falciparum luciferase growth in erythrocytes, 48 h; Potency, µM (highest dose often 28.7 µM), without a hit: at the highest dose activity change, negative = inhibition, hits mostly inhibitors; 310,000 compounds, 5.9% hits; also: potency is read from the fitted curve at half-maximal effect
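Compounds are pin-transferred into medium, infected erythrocytes (2% hematocrit, 0.1% parasitemia final) are added, and plates sit one parasite generation at 37 C in 5% CO2. Detection reagent is then added and luminescence measured.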
An asterisk follows results filed as active; ? = inconclusive; / = no result given; + = active, no number. Unless noted, calls follow the shape of the dose curve; as a rule, active = well fitted inhibition curve with a large enough effect; inconclusive = small, poorly fitted or top-dose-only effect, or another doubt; inactive = no such curve, though single readings can be large or run the other way. % is scaled to controls: 0 for no effect and ±100 for the full control effect.

SMILES	HCMV inh	HCV inh	Pf growth 96h	Pf growth 48h
Cc1ccc(OCC(=O)NCC2(N(C)C)CCCCC2)cc1C	15	/	/	/
COc1cc(-c2nn3c(Cc4ccccc4)nnc3s2)cc(OC)c1OC	82	?	43%	10µM*
Cc1cccc(C(=O)Nc2ccc3nc(SCC(=O)N4CCc5ccccc54)sc3c2)c1	45	/	/	/
CS(=O)(=O)N1CCc2cc(S(=O)(=O)Nc3ccc4c(c3)OCCO4)ccc21	-84*	?	-4%	-20%
COc1ccc(C(=O)Nc2ccccc2C(=O)N2CCCCCC2)cc1	?	19%	-6%	-17%
COc1c(C)cc(C(=O)C2CCCN(Cc3cccc(O)c3)C2)cc1C (configuration not stated)	15	13µM*	1%	12µM*
COC(=O)C1=C(c2ccccc2)c2ccccc2S(=O)(=O)N1CC(=O)Nc1ccc(OC)cc1OC	-10	/	/	/
Cc1ccc(CN2CCC(Oc3cccc(C(=O)N(C)CCN(C)C)c3)CC2)cc1C	9	?	7%	9.3µM*
COc1cccc(-c2nc3c(c(C)nn3-c3ccccc3)c3cc(OC)c(OC)cc23)c1	2	/	/	/
COc1cc2c(c(OC)c1)C(c1cccc(F)c1F)CC(=O)N2 (configuration not stated)	-34	/	/	/
Cc1nc2ccc(S(=O)(=O)N(C)CC(=O)Nc3ccc(C(C)C)cc3)cc2s1	-60*	/	/	/
Fc1ccc(C2=CCN(C(c3ccc(Cl)cc3)c3nnnn3Cc3ccccc3)CC2)cc1 (configuration not stated)	-36	-22%	-22%	12µM*
CCc1ccc(S(=O)(=O)NCc2csc(-c3cccnc3)n2)s1	17	?	0.74µM*	1%
COc1ccc(NC(=O)CN2CCN(S(=O)(=O)c3cccs3)CC2)cc1Cl	?	-7%	12µM*	?
CCn1c(CN2c3ccccc3Sc3ccccc32)n[nH]c1=S	-62*	4%	?	3%
CC1CCN(S(=O)(=O)c2ccc3c(c2)N(CC(=O)N2CCN(c4ccc(Cl)cc4)CC2)C(=O)CO3)CC1	8	/	/	/
Cc1ccc(C2c3[nH]c4ccccc4c3CCN2C(=O)Nc2ccc(C)c(C)c2)cc1 (configuration not stated)	63	/	/	/
Cc1ccc(/C=C(\C#N)c2nc3ccccc3[nH]2)s1	170	?	1.7µM*	?
COc1ccc(CCn2c(N)c(C(=O)NCc3ccco3)c3nc4ccccc4nc32)cc1	-75*	?	-21%	?
Cc1ccc(NC(=O)c2oc3ccccc3c2NC(=O)C23CC4CC(CC(C4)C2)C3)cc1	-11	/	/	/
CC(=O)OC1C(=O)OCC23CCC4(C)OC4C2OC2CC(OC(=O)C=CC=CC(=O)OCCC1C)C3(C)C21CO1 (configuration not stated)	-96*	/	/	/
COc1ccc(CCC(=O)NCc2ccc3c(c2)CCN3C(=O)c2ccc(C)cc2)cc1	11	/	/	/
CCN(CC)CC(=O)Nc1ccc2c(c1)Nc1ccccc1CC2	78	13µM*	-62%	?
CC(=O)c1cccc(NS(=O)(=O)c2ccc(-c3cnc(C4CC4)o3)cc2)c1	-85*	?	?	31%
O=C(C[N+]12CCC(CC1)C(C(O)(c1ccccc1)c1ccccc1)C2)c1ccc(Br)cc1 (configuration not stated)	19	1%	8.3µM*	?
SMILES	HCMV inh	HCV inh	Pf growth 96h	Pf growth 48h
Cc1onc(-c2ccccc2)c1CNC(=O)C1COc2ccccc2O1 (configuration not stated)	-15	2%	?	13µM*
COC(=O)[C@H]1[C@H](CO)[C@H]2Cn3c(cccc3=O)[C@@H]1N2CC1CCCCC1	-13	/	/	/
O=C(CSc1nnc(-c2ccccc2)o1)c1cccc([N+](=O)[O-])c1	-11	/	/	/
C/C(=N/NC(=O)CNS(=O)(=O)c1ccccc1)c1ccc(Br)cc1	-10	18%	13µM*	?
Cc1ccc(CN2CCSc3ccc(C(=O)N4CCN(c5cc(C)ccc5C)CC4)cc32)cc1	-11	/	/	/
CCC(C)NC(=O)c1ccc(CNS(=O)(=O)c2ccc3c(c2)C(C)(C)C(=O)N3C)cc1 (configuration not stated)	33	-4%	9.3µM*	0%
COc1ccc2ccccc2c1CNCCN1CCOCC1	35	-1%	-26%	?
CCOc1ccc(NC(=O)C2=NN(c3ccccc3)C(=O)CC2)cc1S(=O)(=O)N1CCCCC1	-9	11%	?	12µM*
